OPRM1-OPRD1 inv: inverse agonists of human mu-delta opioid receptor heterodimerization; cell-based MOR-DOR heterodimer luminescence, inverse agonism; inhibition, % at 9.3 µM; 0.21% of 340,000 active; AID 504357; in the data active means inhibition above about 22%, passing the limit was not always enough
HTR5A ag ctr: activates human HTR5A in OPRM1-OPRD1 agonist counter-screen; HTR5A agonist assay, luminescence, cell-based; activation, % at 9.3 µM; 0.61% of 340,000 active; AID 504692; in the data active means activation mostly above about 9.5%, no sharp cut-off; inactive means mostly below about 7.6%
HTR5A inv ag: inverse agonist of human HTR5A in OPRM1-OPRD1 counter-screen | P47898 | HTR5A cell line, luminescence, inverse agonism | inhibition, % at 9.3 µM | 0.083% of 340,000 active; in the data active means inhibition mostly above about 23%, no sharp cut-off; inactive means mostly below about 18%
HTR2A ag: mouse HTR2A agonism via beta-arrestin recruitment. P35363. CHO-K1 mHTR2A beta-arrestin complementation, luminescence; percent of 30 µM serotonin response. activation, % at 7.6 µM. 0.66% of 360,000 active. AID 624169;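 active means activation above a run cutoff, the mean activation of all tested compounds plus 3 SD, cut at about 14% in these data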
Target sequence (P35363 whole entry, looked up): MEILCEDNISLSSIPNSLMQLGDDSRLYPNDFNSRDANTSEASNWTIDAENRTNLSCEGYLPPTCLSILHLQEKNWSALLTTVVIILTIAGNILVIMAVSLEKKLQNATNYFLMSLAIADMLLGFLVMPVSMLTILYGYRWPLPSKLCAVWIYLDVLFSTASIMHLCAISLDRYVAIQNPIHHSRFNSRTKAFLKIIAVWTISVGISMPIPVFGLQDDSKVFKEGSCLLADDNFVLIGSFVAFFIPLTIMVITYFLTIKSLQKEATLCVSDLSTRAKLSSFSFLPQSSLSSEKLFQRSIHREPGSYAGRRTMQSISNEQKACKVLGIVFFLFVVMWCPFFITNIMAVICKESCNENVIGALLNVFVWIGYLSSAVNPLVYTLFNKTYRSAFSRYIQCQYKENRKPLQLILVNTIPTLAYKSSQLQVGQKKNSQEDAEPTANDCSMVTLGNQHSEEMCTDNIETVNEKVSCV
MOR-DOR ag: agonists of human mu-delta opioid receptor heterodimerization; 0.3% of 340,000 active; activation, % at 9.3 µM; P35372+P41143; cells, OPRM1-OPRD1 heterodimerization, luminescence; AID 504326
OPRM1-D1 ag cf: confirmation of human OPRM1-OPRD1 heterodimerization agonists | shares compounds with MOR-DOR ag | cells, MOR-DOR heterodimerization, luminescence complementation | activation, % at 9.3 µM | 45% of 830 active | AID 504904
HTR5A ag ctr2: activates human HTR5A in OPRM1-OPRD1 agonist counter-screen | shares compounds with MOR-DOR ag | HTR5A agonist counterscreen, cell luminescence | activation, % at 9.3 µM | 8% of 830 active; in the data active means activation above about 17%
Of the large screens only hits and unclear results are named; the others gave an inactive call (follow-up assays come after a bar, where shown). Only some compounds are listed: those with a hit (about 1.6% of all), similar ones and a draw of the others. Unless noted, no stated cut-off is given here; in the data, active means activation above about 18%; inactive means the rest.

COC(=O)c1c(C(=O)OC)c(-c2ccccc2)n2c1CCC2	none
Cn1ccn(CCCCCCn2ccn(C)c2=S)c1=S	none (no result: OPRM1-OPRD1 inv, HTR5A ag ctr, HTR5A inv ag, MOR-DOR ag)
COc1cc(NC(=O)c2cccc(C)c2)ccc1NC(=O)c1cc2ccccc2o1	MOR-DOR ag 30.1 | OPRM1-D1 ag cf 48.6 | HTR5A ag ctr2 inactive
CCOC(=O)[C@]12CCCC=C1N(Cc1ccco1)C(=O)[C@H](CC(=O)NCC13CC4CC(CC(C4)C1)C3)C2	none (no result: OPRM1-OPRD1 inv, HTR5A ag ctr, HTR5A inv ag, MOR-DOR ag)
CCOc1ccc2nc(NCCNC(=O)Nc3ccccc3)c(C#N)cc2c1	MOR-DOR ag 49.8 | OPRM1-D1 ag cf 29.3 | HTR5A ag ctr2 inactive
C(=N\n1c2ccccc2c2ccccc21)/c1ccccc1	none
CCOc1ccc(NC(=O)CN(C)C(=O)Cc2ccc3c(c2)OCCO3)cc1OCC	none (no result: OPRM1-OPRD1 inv, HTR5A ag ctr, HTR5A inv ag, MOR-DOR ag)
Cc1ccc(S(=O)(=O)NN=CC=CC=NNS(=O)(=O)c2ccc(C)cc2)cc1	none (no result: OPRM1-OPRD1 inv, HTR5A ag ctr, HTR5A inv ag, MOR-DOR ag)
CC(=O)C1CCC2C3CC=C4CC(SC(=N)N)CCC4(C)C3CCC12C (stereo not drawn)	MOR-DOR ag 42.2 | OPRM1-D1 ag cf 79.0 | HTR5A ag ctr2 inactive
Cc1cc(/C=C\c2ccc3cc(N(C)C)ccc3[n+]2C)c(C)n1-c1ccccc1	MOR-DOR ag 47.8 | OPRM1-D1 ag cf inactive | HTR5A ag ctr2 inactive
CC(C)C[C@H]1CN([C@@H](Cc2ccccc2)CN2CCC[C@@H]2CN2C(=O)C(=O)NC[C@@H]2Cc2ccccc2)C(=O)C(=O)N1CCc1ccccc1	none (no result: OPRM1-OPRD1 inv, HTR5A ag ctr, HTR5A inv ag, MOR-DOR ag)
C[C@H]1CN([C@@H](C)CO)C(=O)CCCn2cc(nn2)CO[C@@H]1CN(C)C(=O)Nc1ccc(-c2cccs2)cc1	none (no result: OPRM1-OPRD1 inv, HTR5A ag ctr, HTR5A inv ag, MOR-DOR ag)
CC(C)C[C@H](NC(=O)N1CC(=O)Nc2ccccc21)C(=O)N[C@H](Cc1c[nH]c2ccccc12)C(=O)O	none
CC(C)CC(/C(O)=C(\C#N)c1nc2ccccc2[nH]1)N1C(=O)c2ccccc2C1=O (stereo not drawn)	MOR-DOR ag 30.9 | OPRM1-D1 ag cf 30.3 | HTR5A ag ctr2 inactive
Cn1c(SCc2nc3ccccc3[nH]2)nnc1-c1ccccn1	none
COc1ccc2c(c1)Cc1sc(NC(=O)c3ccco3)nc1-2	none
CN(C)c1ccc(C(CNC(=O)Cc2cccc3ccccc23)N(C)C)cc1 (stereo not drawn)	MOR-DOR ag 38.9 | OPRM1-D1 ag cf 44.9 | HTR5A ag ctr2 inactive
COc1cccc(-c2nnc(NC(=O)c3ccc(Cl)s3)o2)c1	MOR-DOR ag 19.7 | OPRM1-D1 ag cf inactive | HTR5A ag ctr2 inactive
COC(=O)CCCNC(=O)c1ccc(OC2CCN(CCc3ccccc3)CC2)cc1	MOR-DOR ag 37.9 | OPRM1-D1 ag cf 34.6 | HTR5A ag ctr2 inactive
O=C(COC(=O)C1CCN(S(=O)(=O)c2cccs2)CC1)c1ccc2c(c1)OCCO2	none
CC(=O)Nc1ccccc1-c1ccc(C)o1	none
CC(=O)N1CCN(c2nnc(-c3ccc(C)cc3)c3ccccc23)CC1	none
COCCCNC(=O)CSc1nc2ccccc2c(=O)n1CCCN1CCCCC1	none
Oc1ccc(Br)cc1CNc1cccc2cccnc12	MOR-DOR ag 18.6 | OPRM1-D1 ag cf inactive | HTR5A ag ctr2 inactive
O=C(Cn1c(-c2ccccc2)c[n+]2ccsc12)c1ccc([N+](=O)[O-])cc1	MOR-DOR ag 80.9 | OPRM1-D1 ag cf inactive | HTR5A ag ctr2 40.0
c1ccc(CCNc2ccnc3cc4ccccc4cc23)cc1	MOR-DOR ag 32.0 | OPRM1-D1 ag cf 24.3 | HTR5A ag ctr2 inactive
O=C(O)/C=C/C(=O)NCCc1ccccc1	none
COc1ccc(C(CNC(=O)CSc2ccccc2C)N(C)C)cc1 (stereo not drawn)	MOR-DOR ag 115.2 | OPRM1-D1 ag cf 112.1 | HTR5A ag ctr2 inactive
CCC/C=C/c1ccc(CN2C(C(C)C)C(=O)N(Cc3cn(CCC4OCCO4)nn3)CCS2(=O)=O)cc1 (stereo not drawn)	none (no result: OPRM1-OPRD1 inv, HTR5A ag ctr, HTR5A inv ag, MOR-DOR ag)
COc1ccc(C(CNC(=O)/C=C/c2c(Cl)nc3ccccn23)N(C)C)cc1 (stereo not drawn)	MOR-DOR ag 62.9 | OPRM1-D1 ag cf 66.0 | HTR5A ag ctr2 inactive
COc1ccc(/C=C/C(=O)Nc2ccccc2C(=O)NCC(c2ccc(OC)cc2)N(C)C)cc1 (stereo not drawn)	MOR-DOR ag 22.0 | OPRM1-D1 ag cf inactive | HTR5A ag ctr2 inactive
CN(C)C1(CNC(=O)CC(NC(=O)c2ccccc2Cl)c2ccccc2)CCCCC1 (stereo not drawn)	MOR-DOR ag 21.7 | OPRM1-D1 ag cf inactive | HTR5A ag ctr2 inactive
Cc1cc(OCC(=O)N(Cc2ccco2)C2CCS(=O)(=O)C2)cc(C)c1Cl (stereo not drawn)	none (no result: OPRM1-OPRD1 inv, HTR5A ag ctr, HTR5A inv ag, MOR-DOR ag)
CCOc1ccc(NC(=O)N2CCN(S(C)(=O)=O)CC2)cc1	none
Cc1cc(Cl)ccc1OCCCC(=O)N/N=C/c1cccc([N+](=O)[O-])c1	MOR-DOR ag 21.3 | OPRM1-D1 ag cf inactive | HTR5A ag ctr2 inactive
Cc1sc(NC(=S)NC(=O)C2CCCCC2)c(C(N)=O)c1C	MOR-DOR ag 18.9 | OPRM1-D1 ag cf 21.0 | HTR5A ag ctr2 inactive
COc1ccc(C(CNC(=O)Cc2ccc(-c3ccccc3)cc2)N(C)C)cc1 (stereo not drawn)	MOR-DOR ag 320.2 | OPRM1-D1 ag cf inactive | HTR5A ag ctr2 inactive
COc1cccc(CNc2nc(NC(C)C)nc3ccsc23)c1	none (no result: OPRM1-OPRD1 inv, HTR5A ag ctr, HTR5A inv ag, MOR-DOR ag)
COc1ccc(C(CNC(=O)C(Cc2ccccc2)NC(N)=O)N(C)C)cc1 (stereo not drawn)	MOR-DOR ag 23.5 | OPRM1-D1 ag cf 268.5 | HTR5A ag ctr2 inactive
CC(C)c1ccc(NC(=O)C2C3C=CC4(O3)C2C(=O)N(CCCN2CCCCC2)C4C(=O)NC2CCCCC2)cc1 (stereo not drawn)	MOR-DOR ag 26.3 | OPRM1-D1 ag cf inactive | HTR5A ag ctr2 inactive
O=C1C(Cc2ccccc2)Nc2ncnc(N3CCN(c4ccccc4)CC3)c2N1Cc1ccccc1 (stereo not drawn)	none
COC1=CC(=O)c2c(ccc3ncnc(N)c23)C1=O	MOR-DOR ag 41.1 | OPRM1-D1 ag cf inactive | HTR5A ag ctr2 inactive
CCN1CCN(S(=O)(=O)c2ccc(Cl)c(C(=O)N(CCc3ccccc3)Cc3ccccc3)c2)CC1	MOR-DOR ag 19.6 | OPRM1-D1 ag cf 360.3 | HTR5A ag ctr2 inactive
CC1CCN(c2ccc(/C=C(\C#N)c3nn(-c4ccccc4)c(N)c3C#N)cc2[N+](=O)[O-])CC1	none
CCCCN(C)CCN1C(=O)C2C(C(=O)Nc3ccc(C)cc3)C3C=CC2(O3)C1C(=O)NC1CCCCC1 (stereo not drawn)	none
c1ccc(C2[C@H]3CN(Cc4cccnc4)[C@H](c4ccccc4)C34CC2(c2cccnc2)C4)cc1 (stereo partly drawn)	MOR-DOR ag 80.5 | OPRM1-D1 ag cf 75.3 | HTR5A ag ctr2 inactive
